Results as given in the supplement of paper PMC4962491.
± gives the standard deviation of the averaged measurements.

Tested on: FaDu
Test: mitochondrial oxygen consumption rate normalised to cell number, Z score vs plate DMSO wells; higher = higher oxygen consumption (negative = OCR reduction)
Conditions: treatment time 24 h, assay medium: 5 mM glucose, 5 mM pyruvate, 4 mM glutamine
Procedure: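 Secondary screen: FaDu cells were incubated 24 h with the top 130 primary hits at 0.08, 0.4, 2 or 10 uM. Mitochondrial-specific OCR (basal minus antimycin A) was measured on a Seahorse XF96 in medium with 5 mM glucose, 5 mM pyruvate and 4 mM glutamine and normalised to Hoechst cell number. OCR score = (OCR - mean of plate DMSO wells) / SD of plate DMSO wells. Three repeats.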
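Note: compound exposure in DMEM (4 mM L-glutamine, 5 mM glucose), antimycin A injected at 2 µM after the basal reading and its residual OCR subtracted from basal.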

| SMILES | mitochondrial oxygen consumption rate normalised (0.08 µM) | mitochondrial oxygen consumption rate normalised (0.4 µM) | mitochondrial oxygen consumption rate normalised (2 µM) | mitochondrial oxygen consumption rate normalised (10 µM) |
| --- | --- | --- | --- | --- |
| COc1ccc2c(c1)c(CC(=O)O)c(C)n2C(=O)c1ccc(Cl)cc1 | -1.16 ± 1.6 | -0.0955 ± 0.33 | 0.286 ± 1.6 | -0.792 ± 1.6 |
| C[n+]1c2cc(N)ccc2cc2ccc(N)cc21 | 0.662 ± 0.73 | -1.94 ± 0.8 | -5.7 ± 0.82 | -12.3 ± 0.21 |
| C[C@@H]1O[C@@H](OC[C@H]2O[C@@H](Oc3c(-c4ccc(O)c(O)c4)oc4cc(O)cc(O)c4c3=O)[C@H](O)[C@@H](O)[C@@H]2O)[C@H](O)[C@H](O)[C@H]1O | 0.0147 ± 1.7 | 1.67 ± 0.68 | -0.481 ± 2.6 | 1.74 ± 2.4 |
| CO[C@H]1C[C@H](O[C@H]2[C@H](C)O[C@@H](O[C@@H]3/C(C)=C/C[C@@H]4C[C@@H](C[C@]5(C=C[C@H](C)[C@@H](C6CCCCC6)O5)O4)OC(=O)[C@@H]4C=C(C)[C@@H](O)[C@H]5OC/C(=C\C=C\[C@@H]3C)[C@]54O)C[C@@H]2OC)O[C@@H](C)[C@@H]1O | 0.113 ± 1.2 | 1.33 ± 0.39 | -0.504 ± 1.2 | -2.82 ± 1.1 |
| Cc1cc(CC(C)CC(C)(C)C)n(O)c(=O)c1 (configuration not stated) | 0.0907 ± 1.2 | 0.402 ± 0.1 | -4.87 ± 1.5 | – |
| CCN(CC)CCOC(=O)C(c1ccccc1)C1CCCCC1 (configuration not stated) | 0.349 ± 1.2 | 1.06 ± 1 | 1.23 ± 0.9 | 1.37 ± 1.6 |
| COc1ccc(C[C@H](N)C(=O)N[C@H]2[C@@H](O)[C@H](n3cnc4c(N(C)C)ncnc43)O[C@@H]2CO)cc1 | -1.29 ± 1.7 | -0.131 ± 0.75 | -3.4 ± 2.1 | – |
| COc1cc(NS(C)(=O)=O)ccc1Nc1c2ccccc2nc2ccccc12 | -0.738 ± 1.7 | 1.51 ± 1.1 | -1.58 ± 0.81 | -5.19 ± 1.7 |
| CCCCCCCCNC(C)C(O)c1ccc(SC(C)C)cc1 (configuration not stated) | 0.0353 ± 1.1 | -0.376 ± 0.59 | 0.293 ± 1.8 | -7.88 ± 0.64 |
| CCCCC(CC)CN1CN(CC(CC)CCCC)CC(C)(N)C1 (configuration not stated) | 1.53 ± 1.5 | 0.568 ± 0.56 | 0.773 ± 1.7 | -5.24 ± 1.7 |
| O=C(O)c1cc(/N=N/c2ccc(O)c(C(=O)O)c2)ccc1O | 0.0704 ± 1.6 | 0.359 ± 0.82 | -0.373 ± 1.2 | -0.951 ± 2.1 |
